Entries with a potency or affinity are not part of this list.
molecular target: NAD-dependent protein deacylase sirtuin-5, mitochondrial (Homo sapiens) (UniProt Q9NXA8); experiment: blockers of sirtuin-5 peptide desuccinylation – biochemical, fluorescence imaging, cherry-pick, set 6, dose response (AID 720597); details: Purified SirT5, succinyl-peptide-AMC/trypsin fluorescence; series mostly up to 15 µM; activity change, negative = inhibition: at the top concentration;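 note: lower AMC signal can also come from blocking the trypsin step; 0% = median of neutral control wells and -100% = median of positive control wells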
Sequence (Q9NXA8 whole entry, looked up): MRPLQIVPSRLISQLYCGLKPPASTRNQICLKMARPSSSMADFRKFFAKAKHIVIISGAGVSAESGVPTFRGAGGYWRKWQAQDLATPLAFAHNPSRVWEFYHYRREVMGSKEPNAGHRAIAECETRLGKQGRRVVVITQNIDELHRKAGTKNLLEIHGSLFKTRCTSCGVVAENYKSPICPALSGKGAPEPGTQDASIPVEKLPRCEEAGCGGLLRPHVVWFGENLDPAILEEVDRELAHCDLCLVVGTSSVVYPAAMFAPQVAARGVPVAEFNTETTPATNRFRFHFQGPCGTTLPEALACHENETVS

Activity change, negative = inhibition, inactive:
CN1c2ccc(-c3ccccc3)cc2[C@H]2[C@H](CCN2C(=O)Cc2ccccn2)[C@H]1CO -17.4%
CC(=O)N(Cc1cccc(F)c1)C[C@H]1[C@@H](c2ccccc2)[C@@H](CO)N1C(C)=O -14.4%
C[C@@H]1CN([C@@H](C)CO)C(=O)c2cccc(NS(=O)(=O)c3cn(C)cn3)c2O[C@H]1CN(C)Cc1ccc(C(F)(F)F)cc1 -11%
CCCC#Cc1ccc2c(c1)O[C@@H](CN(C)C(=O)c1cnccn1)[C@@H](C)CN([C@@H](C)CO)S2(=O)=O -11.5%
C[C@@H]1CCCCO[C@@H](CN(C)Cc2ccc(C(F)(F)F)cc2)[C@H](C)CN([C@H](C)CO)C(=O)c2cc(NS(=O)(=O)c3ccccc3)ccc2O1 -0.747%
COc1cccc(S(=O)(=O)N(C)C[C@@H]2Oc3cc(C4=CCCCC4)ccc3S(=O)(=O)N([C@@H](C)CO)C[C@H]2C)c1 -19.3%
COc1ccc(NC(=O)Nc2ccc3c(c2)C(=O)N([C@H](C)CO)C[C@@H](C)[C@@H](CN(C)Cc2ccc(C(F)(F)F)cc2)O3)cc1 7.37%
COc1ccc(CN(C)C[C@H]2Oc3ccc(NS(=O)(=O)c4ccc(Cl)cc4)cc3CC(=O)N([C@@H](C)CO)C[C@@H]2C)cc1 -24.5%
COc1ccc(S(=O)(=O)Nc2ccc3c(c2)C(=O)N([C@@H](C)CO)C[C@@H](C)[C@@H](CN(C)S(=O)(=O)c2cccs2)OCCCC[C@H](C)O3)cc1 -15.8%
C[C@@H]1CN([C@@H](C)CO)C(=O)c2cc(-c3cccc(F)c3)cnc2O[C@@H]1CN(C)Cc1ccncc1 19.1%
COc1ccc(CN(C)C[C@@H]2Oc3ccc(NC(=O)Nc4ccc(OC)cc4)cc3C(=O)N([C@@H](C)CO)C[C@H]2C)cc1 -0.857%
C[C@H]1CN([C@@H](C)CO)C(=O)Cc2cc(NC(=O)Nc3ccc(C(F)(F)F)cc3)ccc2O[C@H]1CN(C)Cc1ccc(C(=O)Nc2ccccc2N)cc1 4.98%
COc1ccc(CN(C)C[C@H]2OCCCC[C@@H](C)Oc3ccc(NC(=O)NC4CCCCC4)cc3C(=O)N([C@H](C)CO)C[C@H]2C)cc1 -22.3%
C[C@H]1CN([C@@H](C)CO)C(=O)c2c(c3ccccc3n2C)-c2ccccc2CO[C@H]1CN(C)Cc1cccc2c1OCCCO2 0.028%
COc1ccc(NC(=O)N(C)C[C@@H]2OCc3ccccc3-c3c(n(C)c4ccccc34)C(=O)N([C@@H](C)CO)C[C@@H]2C)cc1 2.24%
C[C@@H]1CCCCO[C@@H](CN(C)S(=O)(=O)c2ccc(Cl)cc2)[C@H](C)CN([C@@H](C)CO)C(=O)c2cc(NS(=O)(=O)c3ccccc3)ccc2O1 -16.3%
CNC[C@@H]1Oc2ccc(NC(=O)Nc3ccc(F)cc3)cc2CC(=O)N([C@H](C)CO)C[C@H]1C 3.83%
CC(C)NC(=O)Nc1ccc2c(c1)C(=O)N([C@@H](C)CO)C[C@H](C)[C@H](CN(C)C(=O)NC(C)C)OCCCC[C@@H](C)O2 7.8%
COc1ccc(S(=O)(=O)Nc2ccc3c(c2)C(=O)N([C@H](C)CO)C[C@@H](C)[C@@H](CN(C)Cc2ccc(C(F)(F)F)cc2)OCCCC[C@@H](C)O3)cc1 -7.85%
C[C@@H]1CN([C@H](C)CO)C(=O)c2c(c3ccccc3n2C)-c2ccccc2CO[C@@H]1CN(C)S(=O)(=O)c1ccc(Cl)cc1 -23.3%
COc1ccc(S(=O)(=O)Nc2ccc3c(c2)C(=O)N([C@H](C)CO)C[C@@H](C)[C@@H](CN(C)S(=O)(=O)c2ccccc2)OCCCC[C@@H](C)O3)cc1 -8.5%
COc1ccc(S(=O)(=O)N(C)C[C@H]2OCCCC[C@H](C)Oc3ccc(NS(=O)(=O)c4ccc(Cl)cc4)cc3C(=O)N([C@H](C)CO)C[C@H]2C)cc1 -2.51%
C[C@@H]1CN([C@H](C)CO)C(=O)CCCn2cc(nn2)CO[C@H]1CN(C)S(=O)(=O)c1ccc(F)cc1 -5.68%
C[C@H](CO)N1C[C@H](C)[C@@H](CN(C)S(=O)(=O)c2ccccc2)Oc2ccc(NC(=O)Nc3ccc(C(F)(F)F)cc3)cc2CC1=O -26.9%
Cc1ccc(S(=O)(=O)N(C)C[C@H]2OCCCC[C@H](C)Oc3ccc(NS(=O)(=O)c4ccc(Cl)cc4)cc3C(=O)N([C@@H](C)CO)C[C@@H]2C)cc1 2.27%
CCCC#Cc1ccc2c(c1)O[C@H](CN(C)C(=O)c1ccccc1F)[C@@H](C)CN([C@@H](C)CO)S2(=O)=O -29.6%
C[C@H]1CN([C@@H](C)CO)S(=O)(=O)c2ccc(/C=C/c3ccccc3)cc2O[C@@H]1CN(C)C(=O)NC1CCCC1 7.67%

Source: PubChem BioAssay AID720597 (Broad Institute, 2013)
